Most compounds without a hit are left out; they make up all but 14% or so of the library.
Pf growth 96h – P. falciparum growth inhibition at 96 hours; P. falciparum luciferase reporter growth, 96 h; Potency, µM (highest dose often 28.7 µM), inactives show at the top dose activity change, negative = inhibition, most hits filed as inhibitors; 320,000 compounds, 6.9% hits; further: potency means the concentration at half of the fitted maximal effect
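Erythrocytes infected with luciferase-expressing P. falciparum were dispensed at 2% hematocrit and 0.05% parasitemia (final), then incubated with compounds 96 hours at 37 C in 5% CO2. Luminescence after detection reagent addition reported growth.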
Marburg entry inh – Marburg virus entry inhibition | Marburg virus pseudotyped entry inhibition, cell reporter | Potency, µM (titrated, usually from 37.8 µM), for inactives: top-dose activity change, negative = inhibition, actives largely listed as inhibitors | 300,000 compounds, 1.8% hits | AID 540276; calls by dose curve; tested in HEK293 cells; further: potency means the concentration at half of the fitted maximal effect
Lassa entry inh – Lassa virus entry inhibition; 300,000 compounds, 1.2% hits; Potency, µM (series often up to 37.9 µM), for the others: top-dose activity change, negative = inhibition, actives largely listed as inhibitors; Lassa virus pseudotype entry inhibition, cell reporter; AID 540256; calls by dose curve; tested in HEK293 cells; further: potency means the concentration at half of the fitted maximal effect; nearly all actives have a fitted effect of over 50% in size
HCV inhibitor – blocks hepatitis C virus; Huh7.5.1 HCVcc-Cre infection, luciferase reporter, 44 h; AID 651820; 340,000 compounds, 3.4% hits; Potency, µM (top dose mostly 41.8 µM), for inactives: at the top dose activity change, negative = inhibition, actives largely listed as inhibitors; further: potency means the concentration at half of the fitted maximal effect
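Reporter virus HCVcc-Cre (~0.5 moi) infects cells exposed to compound; seeding density 1,000 cells/well with 4 h settling beforehand. Luminescence, 15 sec read, taken 44 h post-infection following a 15 min RT substrate incubation.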
Pf growth 48h – inhibits P. falciparum growth in the first generation, 48 h; P. falciparum luciferase growth in erythrocytes, 48 h; Potency, µM (series often up to 28.7 µM), without a hit: at the highest dose activity change, negative = inhibition, most hits filed as inhibitors; 310,000 compounds, 5.9% hits; AID 504832; further: potency means the concentration at half of the fitted maximal effect
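Luminescence readout; reporter = integrated firefly luciferase in P. falciparum. RBC culture at 2% hematocrit, 0.1% parasitemia final, 37 C/5% CO2; decreased signal taken as growth inhibition.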
HCMV inh – human cytomegalovirus inhibition; HFF cells, HCMV-luciferase reporter, 72 h; active compounds read low; 410,000 compounds, 4.5% hits; activity change, negative = inhibition, % at 57.5 µM; in the data active means activity change below about -60%; inconclusive means no clear call, values can overlap the other calls; inactive means above about -39%
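Human foreskin fibroblasts infected with luciferase-reporter HCMV at MOI 1 PFU/cell, compounds at two doses. Luciferase measured 72 h post infection; normalized to buffer-only basal and Salinomycin (10uM) controls.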
Numbers without * were called inactive; i = inactive; u = inconclusive; x = not tested or not shown; ! = not confirmed by another sample; [ ] = dose if it differs, or a comment. Unless noted, the call rests on the fitted dose curve; in most records, active means well fitted inhibition curve with a large enough effect; inconclusive means small, poorly fitted or top-dose-only effect, or another doubt; inactive means no such curve, though single readings can be large or run the other way. On the % scale 0 is the no-effect control and ±100 the full control effect.

SMILES	Pf growth 96h	Marburg entry inh	Lassa entry inh	HCV inhibitor	Pf growth 48h	HCMV inh
CC(C)Sc1nc(N)c2c3c(sc2n1)CN(C)CC3	x	3.3%	28.9%	-21.9%	1.04µM*	50.1
CN(C)Cc1c(C(=O)N/N=C/c2cccc(OCc3c(F)cccc3Cl)c2)nnn1-c1nonc1N	u	x	x	u	9.8%	-86.1*
CCCOc1cccc(C2c3c(oc4ccc(F)cc4c3=O)C(=O)N2Cc2ccc3c(c2)OCO3)c1 (stereo not drawn)	x	u	20.4%[46.1 µM]	x	x	-4.4
COc1ccccc1-n1c(Cc2cccc3ccccc23)nnc1SCC(=O)O	x	x	x	x	x	26.2
Cc1sc2ncnc(N3CCC(C(=O)Nc4ccc(S(N)(=O)=O)cc4)CC3)c2c1C	u	x	x	u	u	-78.6*
CCOc1ccc(Cl)cc1-c1cc(C(=O)NC2CCCCC2)[nH]n1	x	x	x	x	x	-13.8
COC(=O)c1ccc(COC(=O)CNS(=O)(=O)c2ccc(C)cc2)cc1	-0.5%	6.4%	7.6%	5.3%	99.0%	37.2
Cc1c(C(=O)OCC(=O)c2c(N)n(CC(C)C)c(=O)n(C)c2=O)oc2ccccc12	-99.6%	10µM*	-23.4%	u	u	-64.1*
CC(C)(C)c1ccc(C(=O)NNC(=S)NCc2ccco2)cc1	-4.0%	u	u	17.7%	-19.6%	38.8
Fc1ccccc1OCCCCCN1CCCC1	-3.1%	u	-0.3%	4.0%	u	-19.7
Fc1ccc(C(NCCc2ccc(Cl)cc2)c2nnc(-c3ccccc3)o2)c(Cl)c1 (stereo not drawn)	x	-23.9%[46.1 µM]	10.0%[46.1 µM]	x	x	10.1
COc1ccc(CNC(=O)COc2ccc(S(=O)(=O)N3CCCCC3)cc2Cl)cc1	-23.9%	u	12.6µM*	u	13.1µM*	4.6
O=C1Cc2cc(CCN3CCN(c4nsc5ccccc45)CC3)c(Cl)cc2N1	x	u	5.8µM*	x	x	x
Nc1ccc(N=Nc2ccccc2)c(N)n1	49.9%	-6.9%	u	2.0%[8.37 µM]	110.8%	-101.7*
Cc1cccc(-c2nc(CS(=O)CC(=O)N3CCN(C)CC3)c(C)o2)c1 (stereo not drawn)	7.38µM*	x	x	4.8%	x	35.7
O=C(Cc1coc2cc(O)ccc12)NNC(=O)c1cccs1	x	16.9%[46.1 µM]	-13.2%[46.1 µM]	3.6%	x	-11.5
CN(C)c1ncnc2c1ncn2C1CCCO1 (stereo not drawn)	x	-5.1%[46.1 µM]	-3.1%[46.1 µM]	2.2%	x	20.2
CCc1ccccc1NC(=O)c1nnn(CC(=O)Nc2c(C)cc(C)cc2C)c1N	x	-6.8%[46.1 µM]	-10.7%[46.1 µM]	x	x	-14.1
CC(C)(C)c1ccc(Oc2cccc(C3CC(=O)C(C4NCCc5ccccc54)C(=O)C3n3cncn3)c2)cc1 (stereo not drawn)	13.6%	-33.7%	u	-2.0%	1.17µM*	u
CCCn1nc(NC(=O)CC(C)C)c2cc3cccc(C)c3nc21	u	-0.6%[46.1 µM]	2.6%	-5.9%	u	20.4
NC(N)=NC(N)=Nc1cccc2ccccc12	-21.6%	2.6%[46.1 µM]	7.1%	-12.6%	u	-8.9
CCCCCC1C(C(=O)OCC)C(=O)NC1(C(=O)OCC)C(=O)OCC (stereo not drawn)	x	-32.4%	-17.3%	27.0%	x	-13.4
COc1ccccc1CN(C)C(=O)CSCC(=O)Nc1ccccc1F	x	-6.4%	-16.8%	10.3%	x	-28.6
Cc1c(C(=O)Nc2ccc(F)cc2)oc2ccc(S(=O)(=O)N3CC(C)CC(C)C3)cc12 (stereo not drawn)	x	u	u	u	10.4µM*	-12.2
COc1cc(C(=O)COC(=O)c2ccc3c(c2)OCCO3)cc(OC)c1OC	x	x	x	x	x	-14.2
SMILES	Pf growth 96h	Marburg entry inh	Lassa entry inh	HCV inhibitor	Pf growth 48h	HCMV inh
Cc1[nH]c2ccccc2c1SCC(=O)NC1CCCCC1	-17.3%	x	x	u	-0.3%	-64.3*
COc1ccc(-c2nc3cnc(Nc4ccccn4)cc3n2C)cc1OC	x	x	x	x	x	-9.6
CC(C)(C)N1C(=O)c2ccc(C(=O)Nc3ccc(-c4nc5ccccc5[nH]4)cc3)cc2C1=O	i	u	10.0%	-3.9%	0.522µM*	-32.2
Cc1ccc(OCCOCCN2CCN(C)CC2)c(C(C)(C)C)c1	-44.7%	x	x	u	u	-24.8
COc1ccc(-n2nc3c(c2NC(=O)C2CCCC2)CS(=O)(=O)C3)cc1	1.5%	-13.1%	5.4%	x	u	-13.1
COc1ccccc1C(=O)NC(=S)Nc1cccnc1Cl	-16.8%	u	u	11.2µM*	243.7%	55.9
O=C1C2C3C=CC(C3)C2C(=O)N1CCN1CCN(S(=O)(=O)/C=C/c2ccccc2)CC1 (stereo not drawn)	5.86µM*	25.4%[46.1 µM]	-10.2%	-24.3%	-3.5%	10.5
Cc1cccc(N2N=C(C(=O)O)CCC2=O)c1	u	x	x	14.3%	9.28µM*	83.6
CCOC(=O)c1ccc(OC(=O)CCCCCN=C(N)N)cc1	4.55µM*	x	x	15.0%	u	38.2
C#CC[N+]1(CC#Cc2ccc(C)cc2)CCCCC1	u	-0.5%[46.1 µM]	11.1%	u	1.65µM*	14.5
COc1ccc(CNC(=O)c2cc3cc4ccc(C)cc4nc3o2)cc1	x	u	u	x	x	-11.4
CN(c1ccc(OCC(=O)N2CCN(c3ccc(F)cc3)CC2)cc1)S(=O)(=O)c1cccs1	u	8.91µM*	u	3.55µM*	u	-38.0
COC(=O)C1=C(c2ccc(OCc3ccccc3)cc2)C[C@@H]2CC[C@H]1N2C(=O)NCc1ccccc1OC	x	x	x	x	x	-27.2
COc1ccc(S(=O)(=O)N2CCCCC2)cc1NC(=O)c1ccc([N+](=O)[O-])o1	6.57µM*	18.6%[46.1 µM]	-9.3%[46.1 µM]	10µM*	u	71.5
O=C(c1cn(-c2ccccc2)nc1-c1ccccc1)N1CCOCC1	17.7%	9.0%	4.7%	-4.5%	x	28.6
CC(C)(C)OC(=O)NCCCC[C@H](NC(=O)c1[nH]cnc1C(=O)Nc1ccccc1)C(=O)OC(C)(C)C	5.22µM*	x	x	u	4.65µM*	24.0
CCOc1ccc(NC(=S)NNC(=S)Nc2cccc(C(F)(F)F)c2)cc1	13.1µM*	u	u	-16.8%	u	-10.2
